Source: ChEMBL document CHEMBL1157539, “Thousands of chemical starting points for antimalarial lead identification” (Nature, 2010)

Tests used:
Assay type in all cases: functional
[1] = system: Plasmodium falciparum; assay: GSK_TCMDC: Inhibition of Plasmodium falciparum 3D7 in whole red blood cells, using parasite LDH activity as an index of growth. Test compounds present at 2uM
[2] = system: Plasmodium falciparum; assay: GSK_TCMDC: Inhibition of Plasmodium falciparum Dd2 in whole red blood cells, using parasite LDH activity as an index of growth. Test compounds present at 2uM
[3] = system: HepG2; assay: GSK_TCMDC: Percent inhibition of human HepG2 cell line. Test compounds present at 10uM.

O=C(Cc1cccc(Cl)c1)Nc1cccc(-c2c[nH]c3nc(Nc4cccc(O)c4)ncc23)c1.O=C(O)C(F)(F)F
Inhibition [1]: 100%
Inhibition [2]: 74%
Inhibition [3]: 23%

CCn1ccc2c(N3CCCS3(=O)=O)cc(C(=O)N[C@@H](Cc3ccccc3)[C@H](O)CNC(C)(C)c3cccc(OC)c3)cc21
Inhibition [1]: 99%
Inhibition [2]: 98%
Inhibition [3]: 20%

CN(CCc1ccccc1)c1ncc(-c2cccc(CNCCC3CCCN3C)c2)cn1 (stereo not given)
Inhibition [1]: 92%
Inhibition [2]: 98%
Inhibition [3]: 99%

COc1cc(Cc2cnc(N)nc2N)ccc1OCc1ccc(F)c(F)c1
Inhibition [1]: 90%
Inhibition [2]: 31%
Inhibition [3]: 10%

CN(C)Cc1ccc2cc(NC(=O)c3ccc(-c4ccc(Cl)cc4)cc3)ccc2n1.O=C(O)C(F)(F)F
Inhibition [1]: 86%
Inhibition [2]: 30%
Inhibition [3]: 60%

COc1ccc2nccc([C@@H](O)CN3CCC(NC(=O)c4cc5c(F)cc(F)cc5[nH]4)CC3)c2c1.CS(=O)(=O)O
Inhibition [1]: 100%
Inhibition [2]: 98%
Inhibition [3]: 33%

Fc1ccc2[nH]c(-c3ccc(-c4cccc(CN5CCCCC5)c4)cc3)nc2c1.O=C(O)C(F)(F)F
Inhibition [1]: 100%
Inhibition [2]: 100%
Inhibition [3]: 10%

CC(C)CNCc1cccc(-c2cccc(CN(CCCN3CCN(C)CC3)C(=O)NC3CCCCC3)c2)c1.O=C(O)C(F)(F)F
Inhibition [1]: 100%
Inhibition [2]: 84%
Inhibition [3]: 16%

CC(C)CN(Cc1c(O)ccc2[nH]c(-c3ccc(F)cc3F)nc12)CC(C)C
Inhibition [1]: 98%
Inhibition [2]: 92%
Inhibition [3]: 11%

COc1ccc2nccc([C@@H](O)CN3CCC(NCCNc4ccccn4)CC3)c2c1.O=C(O)C(=O)O
Inhibition [1]: 100%
Inhibition [2]: 14%
Inhibition [3]: 18%
